Potency and affinity values are given separately. A number with no mark means an inactive call. How the calls were made is not given here.

The nature of this experiment: single-agent growth inhibition of C. albicans, dose response, counter-screen for antifungal drug resistance project, C. albicans CaCi-2, dry powder (AID 488802). The conditions noted are these: C. albicans CaCi-2 (fluconazole-resistant clinical isolate) growth, no fluconazole, Alamar Blue, 48 h; series mostly up to 26 µM; activity change, negative = inhibition: at the top concentration. Background: A counterscreen serves to expose hits that act by an unwanted route or on another target.
Regarding `COc1ccc(OC)c2c(C)cc(N3CCN(C(=O)c4ccc(Cl)cc4)CC3)nc12`, the “activity change, negative = inhibition” value is -9.23%.
Next, `CCCNC(=O)Cn1nc(-c2ccccc2)c2ccccc21`: 7.83%; `O=C(Cn1c2ccccc2c2nc3n(c(=O)c21)CCCS3)c1ccc(F)cc1`: 6.11%.
Next, `O=C(Cn1nc(C(=O)N2CCCCC2)c2ccccc21)N1CCOCC1`: 28.7%; `CCOC(=O)c1c2ccccc2nn1Cc1ccc(Cl)cc1`: -15.6%.
For `O=C(Nc1ccc(C(F)(F)F)cc1)N1CCN(c2ccnc3cc(Cl)ccc23)CC1`, the “activity change, negative = inhibition” value is -34.5%.
Next, `CCCCNC(=O)N1CCN(c2ccnc3cc(Cl)ccc23)CC1`: -7.56%.
For the compound `CNC(=O)Cn1nc(-c2ccccc2)c2ccccc21`, the “activity change, negative = inhibition” value was -11.6%.
The result for `O=c1c2[nH]c3ccccc3c2nc2n1CCS2` reads -34.9%; that for `O=C(c1ccc(Cl)cc1)N1CCN(c2ccc(Cl)cc2)CC1`, -1.08%.
With `COC(=O)Cn1nc(C)c2ccccc21`, the “activity change, negative = inhibition” value is 11%.
Take `O=C(c1ccccc1)N1CCN(c2ccnc3cc(Cl)ccc23)CC1`: the “activity change, negative = inhibition” value is -30.1%.
As to `O=C(c1csc2ccccc12)N1CCN(c2ccnc3cc(Cl)ccc23)CC1`, the “activity change, negative = inhibition” value is 3.03%.
The result for `c1ccc(-c2n[nH]c3ccccc23)cc1` reads 18.7%.
Turning to `O=C(Cn1nc(-c2ccccc2)c2ccccc21)NCc1ccc(Cl)cc1`, the “activity change, negative = inhibition” value is -10.8%.
The result for `COC(=O)Cn1nc(-c2ccccc2)c2ccccc21` reads -40.4%; that for `O=C(Cn1nc(-c2ccccc2)c2ccccc21)N1CCc2ccccc2C1`, -15.2%.
On to `COC(=O)Cn1nc(-c2ccc(Cl)cc2)c2ccccc21`, for which the “activity change, negative = inhibition” value is -11.2%.
Next, `O=C(O)c1c2ccccc2nn1Cc1ccc(Cl)cc1`: -17.9%.
Take `O=C(Cn1c2ccccc2c2nc3n(c(=O)c21)CCS3)NCCc1ccc(Cl)cc1`: the “activity change, negative = inhibition” value was 19.3%.
For the compound `O=C(C1CC1)N1CCN(c2ccnc3cc(Cl)ccc23)CC1`, the “activity change, negative = inhibition” value was -23.3%.
Turning to `COc1ccc2c(c1)c1nc3n(c(=O)c1n2CC(=O)N1CCC(C)CC1)CCS3`, the activity change, negative = inhibition was 13.5% [at 2.6 µM].
Consider `O=C(O)c1nn(Cc2ccc(Cl)cc2)c2ccccc12`, for which the “activity change, negative = inhibition” value is -23.6%.
Next, `CCOC(=O)c1nn(Cc2ccc(Cl)cc2)c2ccccc12`: -15.9%.
`O=C(c1ccc(Cl)cc1)N1CCN(c2cc(C(F)(F)F)nc3ccccc23)CC1`: the “activity change, negative = inhibition” value is -13.8%.
The result for `O=C(Cn1nc(-c2ccccc2)c2cc(Cl)ccc21)N1CCOCC1` reads 14.3%; that for `COc1ccc2c(c1)c1nc3n(c(=O)c1n2CC(=O)N1CCC(Cc2ccccc2)CC1)CCS3`, 7.8%.
In the case of `COC(=O)Cn1nc(-c2ccc(C)cc2)c2ccccc21`, the “activity change, negative = inhibition” value was -30.7%.
Consider `O=C(Cn1c2ccccc2c2nc3n(c(=O)c21)CCS3)N1CCCC1`, for which the “activity change, negative = inhibition” value was 9.78%.
Next, `O=S(=O)(c1ccc(Cl)cc1)N1CCN(c2ccnc3cc(Cl)ccc23)CC1`: -32.2%; `O=C(c1cccs1)N1CCN(c2ccnc3cc(Cl)ccc23)CC1`: -9.52% [at 12 µM].
Consider `O=C(c1ccc(Cl)cc1)N1CCN(c2ccccn2)CC1`, for which the “activity change, negative = inhibition” value is -37.2%.
Next, `CC1CCN(C(=O)Cn2c3ccc(F)cc3c3nc4n(c(=O)c32)CCCS4)CC1`: 0.966%.
On to `COC(=O)Cn1nc(-c2ccccc2)c2cc(Cl)ccc21`, for which the “activity change, negative = inhibition” value was 4.23%.
Consider `CCN(CC)C(=O)Cn1c2ccccc2c2nc3n(c(=O)c21)CCS3`, for which the “activity change, negative = inhibition” value is 5.76%.

Values taken from PubChem BioAssay AID488802 (Broad Institute, 2010).
